About 3,600 (6.2%) of roughly 58,000 sequences were called active. Rule as the data show it: active = GI50 up to about 1.1 µM and inactive = higher. Only a sample is shown. Measured potencies and affinities stand elsewhere.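 48-hour exposure; five concentrations; linearly interpolated endpoints. Here, GI50 denotes the concentration required for 50% inhibition of growth.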

The test deals with OVCAR-8. Briefly: NCI tumour cell line growth inhibition, 48 h.
As for “[Bis(aminomethyl)dimethylsilane]tetrachloroplatinum(IV), CHEMBL2146190”, the GI50 was 12 µM.
To “mu-(1,7-nanodiamine-N,N')bis-(cis-aminedichloroplatimum (II)), CHEMBL2146215” belongs 52.6 µM; to CISPLATIN, CHEMBL11359, 4.52 µM; to “[Bis(aminomethyl)diethylsilane]tetrachloroplatinum(IV), CHEMBL2146203”, 3.53 µM.
In turn, “[Bis(aminomethyl)ethylmethylsilane]tetrachloroplatinum(IV), CHEMBL2146192” came in with a GI50 of 3.7 µM.
To “[Bis(aminomethyl)tetramethylenesilane]tetrachloropaltinum(IV), CHEMBL2146189” belongs 6.01 µM; to “cis-Bis[[(trimethylsilyl)methyl]amino]tetrachloroplatinum(IV), CHEMBL2146191”, 2.44 µM.
Under “[Bis(aminomethyl)dimethylsilane]dichloroplatinum (II), CHEMBL2146201” stands 29.8 µM.
“[Bis(aminomethyl)pentamethylenesilane]tetrachloropaltinum(IV), CHEMBL2146204”: the GI50 turned out to be 2.17 µM.
To “[Bis(aminomethyl)tetramethylenesilane]dichloropaltinum(II), CHEMBL2146205” belongs 17 µM; to “[Bis(aminomethyl)pentamethylenesilane]dichloropaltinum(II), CHEMBL2146202”, 2.05 µM.

The values are drawn from ChEMBL document CHEMBL1201862, “PubChem BioAssay data set” (2004).
